Compounds with a hit are over-represented: about 18% of the library has one in this group of screens.
IL1B secr inh – blocks inflammasome-driven IL-1 beta release | THP-1 LPS/ATP IL-1B secretion, AlphaLISA, 16 h; hits give low values | activity change, % at 57.5 µM | 4.7% of 360,000 active; in the data active = activity change below about -50%; inconclusive = mostly about -30% to -49%
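Secreted IL-1B measured by AlphaLISA bead assay after 16 h compound exposure of THP-1 cells; compounds (final up to 57.5 uM) added 1 h before LPS (250 ng/mL) and ATP (1.25 mM) stimulation; lower signal means less secretion.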
TDP1 cell noCPT – qHTS for Inhibitors of human tyrosyl-DNA phosphodiesterase 1 (TDP1): qHTS in cells in absence of CPT; DT40 Tdp1-/- hTDP1 cells, no CPT, ATP luminescence, 48 h; 15% of 420,000 active; AID 686978, 2013; Potency, µM (series often up to 46.2 µM), actives largely listed as inhibitors; note: nearly all actives have a fitted effect of over 55% in size
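Stably hTDP1-transfected Tdp1-null chicken DT40 cells were treated with library compounds minus camptothecin and grown for at least 48 hr at 37 °C, after which cellular ATP was quantified by luminescence.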
TDP1 cell CPT – growth inhibition of DT40 Tdp1-/-;hTDP1 cells with camptothecin (screen for TDP1 inhibitors) | chicken DT40 Tdp1-/-;hTDP1 cells + 20 nM CPT, ATP luminescence, 48 h | Potency, µM (titrated, usually from 46.2 µM), most hits filed as inhibitors | 12% of 420,000 active | AID 686979; note: nearly all actives have a fitted effect of over 55% in size
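Chicken DT40 Tdp1-/- cells stably complemented with human TDP1 were seeded at 400 cells/well in medium containing 20 nM camptothecin, exposed to pin-transferred compounds, and grown at 37 °C for at least 48 hr. Viability was read as ATP luminescence.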
TGFb inhibitor – TGF-b pathway inhibition. Potency, µM (titrated, usually from 46.1 µM), actives largely listed as inhibitors. HepG2 CAGA-GFP TGF-b/SMAD3 reporter, GFP fluorescence, 18 h; TGF-beta stimulated, 500 pg/mL final. 1.2% of 410,000 active; note: nearly all actives have a fitted effect of over 65% in size
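Inhibition was scored as loss of TGF-beta-induced (500 pg/mL final, 18 hours, 37 degrees C) GFP in HEPG2 cells carrying a CAGA-GFP reporter, in DMEM with 1% FBS. Well GFP was summed per cell; Activity was normalised to unstimulated and stimulated DMSO wells, then concentration-response fitting.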
TDP1 inh – blocks human tyrosyl-DNA phosphodiesterase 1; Q9NUW8; recombinant TDP1, AlphaScreen DNA substrate cleavage; Potency, µM (doses to about 130 µM), actives largely listed as inhibitors; 0.28% of 350,000 active; AID 485290; note: nearly all actives have a fitted effect of over 40% in size
Target sequence (Q9NUW8 whole entry, looked up): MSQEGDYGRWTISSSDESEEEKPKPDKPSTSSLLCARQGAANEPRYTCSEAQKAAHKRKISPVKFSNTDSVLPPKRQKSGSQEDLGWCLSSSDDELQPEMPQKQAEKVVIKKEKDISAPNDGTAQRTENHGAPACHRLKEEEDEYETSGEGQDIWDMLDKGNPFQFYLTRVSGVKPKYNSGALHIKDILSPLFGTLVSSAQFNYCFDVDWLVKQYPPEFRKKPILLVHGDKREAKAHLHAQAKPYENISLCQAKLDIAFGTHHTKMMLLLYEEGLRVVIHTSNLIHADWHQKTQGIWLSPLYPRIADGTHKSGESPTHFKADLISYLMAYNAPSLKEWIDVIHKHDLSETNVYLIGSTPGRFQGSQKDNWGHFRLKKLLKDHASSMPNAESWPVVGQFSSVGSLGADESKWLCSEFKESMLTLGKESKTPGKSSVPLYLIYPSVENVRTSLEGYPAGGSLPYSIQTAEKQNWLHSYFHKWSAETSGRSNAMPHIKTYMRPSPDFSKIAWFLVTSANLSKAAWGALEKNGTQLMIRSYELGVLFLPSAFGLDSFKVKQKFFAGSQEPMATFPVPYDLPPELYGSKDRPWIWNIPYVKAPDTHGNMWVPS
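AlphaScreen read-out: signal falls as enzyme removes the 3' tyrosine-FITC from a 5'-biotinylated DNA oligo (15 nM, 5 min, RT). Enzyme was E. coli-made recombinant Tdp1 at 1 nM, exposed to compound for 15 min beforehand; beads 10 ug/ml, 10 min.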
HepG2 viability – kills HepG2 cells in TGF-b inhibitor counter-screen | HepG2 CAGA-GFP viability, ATP luminescence, 18 h | 0.76% of 410,000 active | Potency, µM (doses to about 46.1 µM), most hits filed as cytotoxic
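CellTiter-Glo luminescence gave cytotoxicity after 18 hours at 37 degrees C. The cells were HepG2 CAGA-GFP in 1% FBS DMEM, stimulated with 500 pg/mL TGF-beta after compound addition. %Activity was normalised to no-cell wells (complete cell-killing) and DMSO (no toxicity), and curves were fitted and classified.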
A number is an active result; . = inactive; ? = inconclusive; / = no result given; [ ] = dose if it differs, or a comment. Unless noted, calls come from the whole dose curve; as a rule, active = well fitted curve in the direction sought with a large enough effect; inconclusive = small, poorly fitted or top-dose-only effect, or another doubt; inactive = no such curve, though single readings can be large; an effect the other way counts as inactive or inconclusive.

SMILES	IL1B secr inh	TDP1 cell noCPT	TDP1 cell CPT	TGFb inhibitor	TDP1 inh	HepG2 viability
CCOC(=O)C(C)NC(=O)c1c(C)oc2ncn(CC(C)C)c(=O)c12 (stereo not drawn)	/	23µM	?	?	.	.
COc1ccc(S(=O)(=O)N(C)C[C@H]2Oc3ncc(C#CC4(O)CCCC4)cc3C(=O)N([C@@H](C)CO)C[C@@H]2C)cc1	.	?	9.2µM	.	/	.
CCn1cnc2sc(C(=O)Oc3ccc(Br)cc3)c(C)c2c1=O	.	?	.	.	.	.
COc1ccc(/C=N/NC(=O)c2ccc(COc3cccc4cccnc34)cc2)cc1O	.	13µM	?	.	.	.
Cc1nc2cc(-c3cccc(F)c3)nn2c(N2CCN(C(=O)c3ccco3)CC2)c1C	.	14.6µM	14.6µM	.	.	.
CC(=O)Nc1ccccc1OCC(=O)NC(C)c1ccc(F)cc1 (stereo not drawn)	.	?	13µM	.	.	.
COC(=O)c1c(NC(=O)CN(C)CC(=O)Nc2ccc(C)cc2)sc2c1CCC(C)C2 (stereo not drawn)	.	?	?	.	.	.
O=C(NC(=S)NNC(=O)c1ccccc1O)c1ccccc1	.	29µM	?	.	/	.
Clc1ccc(C(c2cccs2)N2CCNCC2)cc1 (stereo not drawn)	-50	18µM	13µM	.	/	.
Cc1nn(-c2ccccc2)c2nc(C(Cl)(Cl)Cl)[nH]c(=O)c12	.	?	.	.	.	.
COc1ccc2c(c1)C(=O)/C(=C/C=C/c1ccccc1)CC2	.	.	.	.	.	.
CSCC[C@H](NC(=O)N1CCn2c1nc1ccccc12)C(=O)NCc1ccccc1	.	.	.	.	.	.
CC(C)(C)OC(=O)C[C@@H]1C/C=C\C[C@H](CC(=O)N[C@H](CO)Cc2ccccc2)C(=O)N[C@H](Cc2ccccc2)COC1=O	.	13µM	.	.	.	.
C[C@]12C=CC(=O)C=C1CCC1C2C(O)C[C@]2(C)C1CC[C@]2(O)C(=O)CO (stereo partly drawn)	/	/	/	/	.	/
CCCCOC(=O)C1CN(c2ccccc2)N=C1C(=O)OCC (stereo not drawn)	.	21µM	23µM	.	.	.
CC(=O)Nc1ccc(N2C(=O)CSC2c2ccccc2)cc1 (stereo not drawn)	.	.	.	.	/	.
CCOC(=O)C1=C(C)OC(N)=C(C#N)C1c1cccc(C)c1 (stereo not drawn)	.	.	.	.	.	.
CC(C)CN1C=C2C(=O)C(C)(OC(=O)CCc3ccccc3)C(=O)C=C2C=C1c1ccc(C#N)cc1 (stereo not drawn)	.	18µM	21µM	.	.[21 µM]	.
COc1cc(CNCc2ccc(C)cc2)cc(OC)c1OC	.	.	?	.	/	.
CSC(SC)=C(C#N)C(=O)c1ccccc1	-89.3	2.59µM	2.06µM	?	.	.
C=CCC[C@@H](CCCCC)OC(=O)/C=C/[C@H](O)[C@@H](O)C[C@H](O)CC=C	-55	?	?	/	/	/
CC(=O)N1CCN(CCS(=O)(=O)c2ccc(Br)cc2)CC1	-53	.	.	.	.	.
COc1ccc(CCn2c(NN)nc3c2c(=O)[nH]c(=O)n3C)cc1	.	5.2µM	4.6µM	.	/	.
Cn1c(=O)[nH]c(=O)c2c1nc1n2CCN1c1ccccc1	/	.	.	.	.	.
Cc1cc(C)c2nc(NC(=O)[C@@H](NC(=O)c3cccc(S(=O)(=O)N4CCOCC4)c3)C(C)C)sc2c1	.	?	16µM	?	.	.
SMILES	IL1B secr inh	TDP1 cell noCPT	TDP1 cell CPT	TGFb inhibitor	TDP1 inh	HepG2 viability
CN(C)/C=C1\C(=O)Oc2ccccc2C1=O	.	.	.	.	/	.
COC(=O)CC1C(=O)NCCN1C(=O)Nc1ccccc1 (stereo not drawn)	.	.	.	.	.	.
OC(COC(c1ccccc1)c1ccccc1)CN1CCc2ccccc2C1 (stereo not drawn)	-87	21µM	?	.	.	.
CN(C)CCNc1cc(N2CCN(C)CC2)ncn1	/	.	.	.	/	.
Cc1ccc(-c2nc3ccccn3c2NCc2ccc3c(c2)OCO3)cc1	?	?	21µM	.	.	.
O=C(C1=C[C@H](C2CC2)C[C@H](OCc2ccc(CO)cc2)O1)N1CCN(Cc2ccc3c(c2)OCO3)CC1	.	?	?	.	.	.
CCC(=O)Nc1nnc(SCC(=O)Nc2ccc3c(c2)OCO3)s1	.	?	?	.	.	.
COC(=O)CCC(C)C1CCC2C3CCC4CC(O)CCC4(C)C3=CC(=O)C12C (stereo not drawn)	-53	?	?	.	/	.
CCn1c(=O)cc(OCC(=O)Nc2ccc(C)cn2)c2ccccc21	.	?	?	.	.	.
COc1cc(/C=N/Nc2cccc3cccnc23)cc(OC)c1O	?	16µM	?	.	.	.
CCN(CC)P(=O)(Nc1ccc(C)cc1Br)c1ccc(N(C)C)cc1NC(=O)c1ccco1 (stereo not drawn)	-65.6	16.4µM	?	.	.	.
C[C@@H]1CCCCO[C@H](CN(C)C(=O)Nc2ccccc2)[C@@H](C)CN([C@H](C)CO)C(=O)c2cc(NS(=O)(=O)c3cn(C)cn3)ccc2O1	.	.	.	.	/	.
COC(=O)c1ccccc1NC(=O)CSCC(=O)Nc1ccc(F)cc1	.	.	.	.	.	.
COc1ccc(-c2csc(NC(=O)c3ccc(S(=O)(=O)N4CCc5ccccc5C4)cc3)n2)c(OC)c1	.	13µM	?	.	.	.
Cc1cccc(C(=O)NC2CC3CCCC(C2)N3C(=O)Nc2ccccc2)c1 (stereo not drawn)	.	?	.	.	/	.
CN(CC(=O)Nc1ccc(F)c(F)c1F)C(=O)c1ccc(-n2cncn2)c([N+](=O)[O-])c1	.	.	?	.	.	.
CC(C)(C)C(=O)Nc1ccc(N=Nc2ccccc2)cc1	?	.	.	.	.	.
CC1(C)CC2(OC2c2ccccc2[N+](=O)[O-])C(=O)c2ccccc21 (stereo not drawn)	.	18µM	16µM	.	/	.
COc1ccc(CCNC(=O)C(=O)NCC(c2cccs2)S(=O)(=O)c2ccc(F)cc2)cc1 (stereo not drawn)	/	23µM	?	.	.	.
N=C(N)c1ccc(OCCCCCOc2ccc(C(=N)N)cc2)cc1	.	2.1µM	1.8µM	.	.	.
CCOC(=O)c1c(NC(=O)CSc2nc3cc(Cl)ccc3s2)sc(C(C)=O)c1C	/	/	/	/	.	/
CCc1ccc(-c2nc(SCC(=O)NCC3CCCO3)c(-c3ccc(C)cc3)[nH]2)cc1 (stereo not drawn)	/	?	.	.	.	.
O=C(CCS(=O)(=O)c1ccc(Br)cc1)NCc1ccc(F)cc1	.	.	.	.	50.1µM	.
COc1ccccc1N(CC(=O)NC1CCCC1)C(=O)c1csnn1	.	?	.	.	.	.
C=C[C@]1(C)C[C@@H](OC(=O)CSCCN(CC)CC)[C@]2(C)[C@H](C)CC[C@]3(CCC(=O)[C@H]32)[C@@H](C)[C@@H]1O	/	2.99µM	7.5µM	/	/	/
O=C(Nc1ccn(Cc2c(F)c(F)c(F)c(F)c2F)n1)c1ccc(COc2ccccc2Cl)cc1	.	?	.	.	.	.

Screens: PubChem, National Center for Advancing Translational Sciences (NCATS)
